From PubChem BioAssay AID1566 (Sanford-Burnham Center for Chemical Genomics, 2009)
Where “and” joins values, the source holds several entries; their conditions need not be identical. Equal values may be shown once. About 1,800 (0.62%) of roughly 290,000 compounds were called active. This is one part of a sample in which actives are shown more often than they occur. Unmarked numbers belong to inactive results. Cut-off read from the data, not from the text of the source: active = inhibition above about 50%; inactive = the rest.

test: NOD2 signaling inhibitors, cell-based, luminescence, uHTS, HEK293 (AID 1566); conditions: HEK293 NOD2/NF-kB luciferase reporter, at 4 µM, stronger effect = higher value

| SMILES | inhibition |
| --- | --- |
| Cc1ccc(C(=O)N/C(=C\c2ccc(-c3ccccc3[N+](=O)[O-])o2)C(=O)NCCCN(C)C)cc1 | 49.4% |
| CCOC(=O)Cc1csc(NS(=O)(=O)c2cc(Cl)ccc2Cl)n1 | -18.2% |
| COc1ccc(-c2nn(-c3ccccc3)cc2/C=N/N2C(=O)CSC2=S)cc1 | 51.5% (active) |
| Cc1oc(-c2ccc(Cl)cc2)nc1CN1CCCC(C(=O)N2CCOCC2)C1 (stereo not given) | 10.7% |
| COc1ccc(CCNc2oc(COc3ccccc3)nc2C#N)cc1 | -27.2% |
| CCOc1ccc(C(=O)CSCCC(=O)O)cc1 | 53.4% (active) |
| O=c1c2ccccc2cnn1CCOc1ccccc1 | 60.4% (active) |
| CN1C=CC(=C2C(=O)c3ccccc3C2=O)C=C1 | -99% |
| COc1ccc(C)cc1NC(=O)CC(O)(C(F)(F)F)C(F)(F)F | 1.2% |
| Nc1ccc(-c2nc3c(Cl)cc(N)cc3[nH]2)cc1 | 55.1% (active) |
| CCOc1cc(/C=N/NC(=O)c2cc(C3CC3)[nH]n2)ccc1O | -2.8% |
| CC(=O)c1cccc(NCC(=O)c2ccc(C)c([N+](=O)[O-])c2)c1 | 15.7% |
| COc1cc(/C=C2\COC/C(=C\c3ccc(O)c(OC)c3)C2=O)ccc1O | 2% |
| Cc1ccc(COc2ccc(-c3nnco3)cc2)cc1 | -78.6% |
| Cc1cc(C(=O)N2CCN(Cc3ccccc3)CC2)ccc1[N+](=O)[O-] | 6.4% |
| Cc1cc(C)c(N=C2C(=O)Nc3ccccc32)c(C)c1 | 22.5% |
| COc1cc(/C=C2\SC(=O)N(CC(=O)Nc3cccc(C)c3)C2=O)cc([N+](=O)[O-])c1O | 1.5% |
| CC(=O)c1c(O)ccc2c(-c3ccccc3)cc(=O)oc12 | 13% |
| COc1ccc(/C=N/NC(=O)CC#N)cc1Oc1nc(Cl)ncc1F | -4% |
| Cc1ccc(NC(=O)c2cc3ccccc3o2)cc1S(=O)(=O)N(C)C | -98.2% |
| CC(=O)c1cn(CC(=O)Nc2ccccc2F)c2ccccc12 | 30.8% |
| COc1cc2ncnc(NCc3ccccc3)c2cc1OC | -17.4% |
| COc1ccc(CCC(=O)NNC(=O)c2cc(Cl)ccc2OC)cc1 | -4.6% |
| COC(=O)c1cccc(Cn2c(Cl)c(/C=N/Nc3ccccc3C)sc2=O)c1 | 10.1% |

| SMILES | inhibition |
| --- | --- |
| Cc1cc(/C=N/Nc2ccc([N+](=O)[O-])cn2)c(C)n1-c1ccccc1 | 8.4% |
| CCOC(=O)N1CCN(Cc2cc(Cl)c3cccnc3c2O)CC1 | 11.2% |
| COc1ccc(NC(=O)c2c(NC(=O)CNCc3ccco3)sc3c2CCC3)cc1 | 6.3% |
| O=C(OCc1nc2ccccc2s1)c1cc2ccccc2oc1=O | -0.9% |
| N/C(=N\N=C/c1ccc(Br)cc1)N/N=C\c1ccc(Br)cc1 | -5.9% |
| COc1ccc(NC(=O)CSc2ccc(-c3sc(C)nc3C)nn2)cc1 | 4.8% |
| COc1ccc(/C=C/c2c(-c3ccc(OC)cc3)oc3ccc(-c4ccc(OC)cc4)cc23)cc1 | 4.5% |
| c1ccc(-c2nc(-c3ccccn3)no2)cc1 | 20.1% |
| CCn1cc(/C=C(\NC(=O)c2ccc(OC)cc2)C(=O)N2CCOCC2)c2ccccc21 | 11.3% |
| Cc1cc(-c2nnc(SCC(=O)c3ccc(Cl)cc3)o2)no1 | 1.2% |
| Cc1cc(C2=NNC(=NC3CCCCC3)SC2)c(C)n1-c1c(C)n(C)n(-c2ccccc2)c1=O | 2% |
| COC(=O)CCn1nnc(-c2ccc(C)cc2)n1 | -23.2% |
| Cc1ccn2cc(C(=O)N3CCCC(Nc4ccc(F)cc4)C3)nc2c1 (stereo not given) | -9.3% |
| CCCc1cc(=O)oc2c3c(c(Cl)cc12)OCN(CCCO)C3 | -64.8% |
| CCN(CC)S(=O)(=O)c1cc(NC(=O)C(CC(C)C)NC(N)=O)ccc1C (stereo not given) | 57.5% (active) |
| O=C(O)CC1NC(=O)N(c2ccc(Cl)cc2)C1=O (stereo not given) | 5.4% |
| CCN1C=CC(=C2C(=O)c3ccccc3C2=O)C=C1 | 54.1% (active) |
| Cc1cc(C)nc(N(C#N)Cc2cccc([N+](=O)[O-])c2)n1 | 15.2% |
| Cc1ccc(C(=O)NC(=S)NNS(=O)(=O)c2ccc(C)cc2)cc1 | 7.8% |
| Cc1ccc(Sc2ccc(NC(=O)CCl)cc2)cc1C | 0.9% |
| Cc1nn(-c2nc3ccccc3[nH]2)c(=O)c2ccccc12 | 87.2% (active) |
| Cc1cc(Br)c(S(=O)(=O)NCc2ccncc2)cc1C | 48.6% |
| Cc1cc(NC(=O)CSc2nnc(CNC(=O)c3c(F)cccc3F)o2)no1 | -3.4% |
| Cc1nc2ccc(NC(=O)c3ccc(S(=O)(=O)N(C)c4ccccc4)cc3)cc2s1 | 35.2% |

| SMILES | inhibition |
| --- | --- |
| CCOC(=O)Cc1ccc(NC(=O)c2ccc(C(C)(C)C)cc2)cc1 | 61.9% (active) |
| Cc1ccc(C(=O)NCCNc2ccc([N+](=O)[O-])cc2C(F)(F)F)cc1 | 16.4% |
| CCN1CCN(S(=O)(=O)c2cc(OCC(=O)NC3CCCCC3)c(C)cc2Cl)CC1 | 35.8% |
| O=C(Nc1ccc(N2CCOCC2)cc1)c1cnsn1 | 52.4% (active) |
| FC(F)(F)c1ccc(N2CCN(c3cc(-c4ccccc4)nc4ncnn34)CC2)nc1 | 52% (active) |
| CC(C)NC(=O)NC(=O)COC(=O)C1(C)CC1(Cl)Cl (stereo not given) | -8.2% |
| Cc1ccccc1-n1cc(C(=O)c2cc(Cl)ccc2O)cc(C#N)c1=O | 1.1% |
| CN(Cc1cn[nH]c1-c1ccc2c(c1)OCO2)C1CCOCC1 | 10.5% |
| COc1ccc(-c2csc(NC(=O)Cc3cc(OC)c(OC)c(OC)c3)n2)cc1OC | 22.7% |
| CCc1nc2ccccc2c(C(=O)OCC(=O)Nc2ccc(S(=O)(=O)N3CCOCC3)cc2)c1C | -9% |
| CCN(CC)c1ccc2nc3ccccc3[n+](CC)c2c1 | 74.8% (active) |
| Cc1occc1C(=O)n1nnc2ccccc21 | 7.3% |
| CCCN1C2CCCC1CC(NC(=O)C1CCCCC1)C2 (stereo not given) | -3.5% |
| Nc1c(NCc2ccccc2F)c(=O)[nH]c(=O)n1Cc1ccccc1 | -4.5% |
| COc1cc(C(=O)NCc2ccncc2)cc(OC)c1OC | 10.3% |
| OCCN(CCO)CC(O)COc1ccc(Br)cc1 (stereo not given) | 19% and 15.4% |
| Cc1cc(C(=O)OCC(=O)Nc2cc(S(=O)(=O)N(C)C)ccc2Cl)c2ccccc2n1 | 10.5% |
| COc1ccc(CCNC(=O)C2CCN(S(=O)(=O)c3ccc(-n4cnnn4)cc3)CC2)cc1OC | 6% |
| O=C(Nc1nc2ccc(F)cc2s1)c1cccs1 | -118% |
| O=S(=O)(c1ccc(Cl)cc1)N1CCN(S(=O)(=O)N2CCCCCC2)CC1 | -1.1% |
| Cc1cc(C(=O)Nc2cccc(/C=C/C(=O)O)c2)c(C)o1 | 5.6% |
| O=C1CCCN2N=C(SCC(=O)Nc3cccc(Cl)c3)SC2=N1 | 43.7% |
| CCn1c(=O)cc(OCC(=O)N2CCc3ccccc32)c2ccccc21 | 17.9% |
| Cc1oc(-c2ccccc2Cl)nc1CSc1nc2c(c(=O)[nH]1)CCC2 | -2% |

| SMILES | inhibition |
| --- | --- |
| Cc1ccc(-c2nc(-c3ccccn3)no2)cc1 | 84.3% (active) |
| COc1ccc(CCNC(=O)Nc2cccc([N+](=O)[O-])c2)cc1OC | 4.7% |
| Cc1noc(C)c1CSCC(=O)OCC(=O)NC1CCCCC1 | 1.1% |
| O=C(c1ccc(Cl)c([N+](=O)[O-])c1)N1CCN(c2ccccn2)CC1 | 6.3% |
| Cc1cc(NC(=O)CSc2nnnn2C)n(-c2ccccc2)n1 | 6.4% |
| COc1ccccc1OCc1nnc(SCC(=O)c2cc(Cl)ccc2OC)o1 | 57.5% (active) |
| CCCc1cc(C(=O)Nc2ccc(C(=O)c3ccccc3)cc2)n(C)n1 | 54.7% (active) |
| CCC(C)(C)C1CCC2(CC1)NC(=O)N(CC(=O)N(C)CC(=O)Nc1ccccc1C(F)(F)F)C2=O (stereo not given) | 52.8% (active) |
| O=C(CNc1ccccc1)N/N=C/c1ccc([N+](=O)[O-])o1 | 46.1% |
| CC(OC(=O)Cc1ccc(Cl)cc1)C(=O)NCCC1=CCCCC1 (stereo not given) | 17.9% |
| CC(=O)c1sc(-c2ccc(F)cc2F)nc1C | -0.7% |
| CCc1c(C)sc(NC(=O)c2cc(-c3ccc(OC)c(OC)c3)on2)c1C#N | 11.3% |
| C#Cc1ccc([C@@H]2C=C(C(=O)Nc3ccccc3)O[C@H](OCC)[C@H]2CCCO)cc1 | 11.4% |
| COc1cc(CN2CCC(Cc3ccccc3)CC2)cc([N+](=O)[O-])c1O | -1.9% |
| COc1cc2ccccc2cc1C(=O)Nc1ccc(NC(=O)c2cccs2)cc1 | 60.7% (active) |
| CCc1ccc(OCC(=O)NC(=S)Nc2ccc(C(C)=O)cc2)c(Br)c1 | 41.8% |
| COc1ccc(N=Cc2cc(Cc3ccccc3Cl)cc([N+](=O)[O-])c2O)cc1OC | -10.2% |
| CCC(C)(C)c1ccc(OCCCC[n+]2ccc(C)cc2)c(C(C)(C)CC)c1 | 29.7% |
| CCOC(=O)c1ccc(NC(=S)N2CCCC(C(=O)OCC)C2)cc1 (stereo not given) | -6% |
| Cc1nnsc1C(=O)NC1CCCc2c1cnn2-c1ccccc1F (stereo not given) | 51.1% (active) |
| Cc1ccc2nc(-c3ccccc3)cn2c1 | 26.7% |
| COc1cc(/C=C2/SC(=O)NC2=O)ccc1OCc1ccccc1 | -9.8% |
| Cc1nn(-c2cc(N3CCCCC3)ccc2[N+](=O)[O-])c(=O)c2ccccc12 | -6.2% |
